Assay outcomes as filed in PubChem.
TRPML1 blocker: inhibitors of human TRPML1 channel; Q9GZU1; TRPML1-inducible cells, Ca2+ dye fluorescence, FDSS; hits give low values; inhibition of EC80 agonist-evoked calcium signal; activity change, negative = inhibition, % (no concentration beside the values); actives 0.02% (n = 390,000); in the data active = activity change below about -50%; inconclusive = between about -30% and that limit;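 also: stimulus is agonist 54-4 at its EC80 concentration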
Target sequence (Q9GZU1 whole entry, looked up): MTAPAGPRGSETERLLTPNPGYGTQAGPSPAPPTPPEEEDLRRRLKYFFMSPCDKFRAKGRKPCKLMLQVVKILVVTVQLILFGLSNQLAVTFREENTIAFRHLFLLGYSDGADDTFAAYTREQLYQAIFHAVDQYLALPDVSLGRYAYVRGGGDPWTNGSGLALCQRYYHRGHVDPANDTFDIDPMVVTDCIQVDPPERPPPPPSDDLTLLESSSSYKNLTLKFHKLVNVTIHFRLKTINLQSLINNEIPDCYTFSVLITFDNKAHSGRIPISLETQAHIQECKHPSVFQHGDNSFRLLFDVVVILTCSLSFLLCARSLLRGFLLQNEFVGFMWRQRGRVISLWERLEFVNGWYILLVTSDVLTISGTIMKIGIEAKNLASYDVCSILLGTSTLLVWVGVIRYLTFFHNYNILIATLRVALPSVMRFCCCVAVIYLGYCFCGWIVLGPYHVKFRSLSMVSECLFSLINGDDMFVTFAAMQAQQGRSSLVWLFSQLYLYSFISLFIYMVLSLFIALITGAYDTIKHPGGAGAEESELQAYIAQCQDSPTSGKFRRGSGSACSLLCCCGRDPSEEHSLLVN
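TRPML1-DL cells, Tet-induced overnight (~16 h, 37 °C) at 1,500 cells/well, were loaded with Ca8 no-wash dye plus quencher for 45-90 min at room temperature. Compounds were pinned during FDSS kinetic reading; agonist 54-4 at EC80 (4 uM final) then added.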
GLP-1R agonist: agonists of human GLP-1 receptor | Potency, µM (top dose mostly 45.6 µM), hits mostly activators | actives 0.007% (n = 380,000) | AID 624172 | HEK293 GLP-1R CRE-luciferase, luminescence, 4-6 h; cells express a hypersensitive GLP-1R form
GLP-1R inv ag: acts as inverse agonist at human GLP-1 receptor; actives 1.6% (n = 410,000); HEK293 GLP-1R CRE-luciferase, luminescence, 24 h; GLP-1R form is constitutively active; Potency, µM (top dose mostly 38.3 µM), hits mostly inhibitors; also: nearly all actives have a fitted effect of over 55% in size
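Using stably transfected HEK293 (constitutively active GLP-1R, cAMP-luciferase reporter), compounds were incubated 24 hr and luciferase measured by luminescence.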
HEK293 tox: cytotoxicity in counter-screen for GLP-1R inverse agonists; Potency, µM (top dose mostly 38.3 µM), most hits filed as inhibitors; actives 0.13% (n = 410,000); HEK293 cAMP-luciferase reporter cells, luminescence, 24 h;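 also: loss of luciferase light is scored as toxicity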
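MLSMR compounds, 24 hr on cells at 37 deg C/5% CO2; luminescence after luciferase reagent (12 min RT). Inhibition counted as the undesired cytotoxic outcome.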
TRPML1 ag: agonists of human TRPML1 channel. Q9GZU1. TRPML1-expressing cells, Ca2+ dye fluorescence, FDSS. activation, % (no concentration beside the values). actives 0.12% (n = 410,000); in the data active = activation above about 50%; inconclusive = mostly about 30% to 49%
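In this qHTS format, compounds were pin-transferred onto Ca8-dye-loaded TRPML1-DL cells induced with Tet overnight, and intracellular Ca2+ fluorescence was recorded kinetically for 110 s after a 10 s baseline. A subsequent 4uM final 54-4 (EC80) addition followed by a second 110 s read served as the antagonist phase.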
Hits are given with their value; i = inactive; ? = inconclusive; nt = not tested or not shown. An excerpt weighted towards active compounds, which were near 1.8% of everything screened. Unless noted, calls follow the shape of the dose curve; as a rule, active = well fitted curve in the direction sought with a large enough effect; inconclusive = small, poorly fitted or top-dose-only effect, or another doubt; inactive = no such curve, though single readings can be large; an effect the other way counts as inactive or inconclusive.

SMILES	TRPML1 blocker	GLP-1R agonist	GLP-1R inv ag	HEK293 tox	TRPML1 ag
CC(NCC(O)COC1CCC(C(C)(C)C)CC1)c1ccccc1 (configuration not stated)	i	i	10µM	?	i
Cn1c(=O)c2[nH]c(N3CCCCC3)nc2n(C)c1=O	i	i	i	i	60
CO[C@@]1(NC(=O)CSC(F)F)C(=O)N2C(C(=O)O)=C(CSc3nnnn3CCO)CO[C@@H]21	nt	i	nt	nt	nt
Cc1ccc(-c2nnc(SCCC(=O)Nc3ccccc3)n2C)cc1	nt	nt	nt	nt	i
CN(C)c1ccc(/C=C/c2cc3ccccc3c[n+]2C)cc1	nt	nt	nt	nt	i
Cc1ccc(Cc2c(-c3cccc(Cl)c3)nc3cc(C)c(Br)c(C)n23)cc1	i	i	3.16µM	i	i
CC(C)(C)c1ccc(C(=O)N2CC(=O)Nc3ccc(F)cc3C2c2ccc(F)cc2)cc1 (configuration not stated)	i	nt	?	i	i
C[N+]1(CC(=O)c2ccc(I)cc2)CCCc2ccccc21 (configuration not stated)	nt	nt	nt	nt	i
O=[N+]([O-])c1cccc(/C=N/NC2=NCCCCC2)c1	i	i	i	i	i
CCC(=O)N1CCc2cc(S(=O)(=O)NC(CC(C)C)C(=O)Nc3cc(C)ccc3OC)ccc21 (configuration not stated)	i	nt	i	i	i
COc1ccc(NC(=O)CCCn2nc(C)c3sc4ccccc4c3c2=O)cc1	i	nt	i	i	i
CCN(CC)CCOc1ccc2c(c1)C(=NO)c1cc(OCCN(CC)CC)ccc1-2	i	i	?	?	i
c1ccc(Nc2nc(NCc3ccco3)c3ccccc3n2)cc1	i	i	2.2µM	?	i
CCN(Cc1ccccc1)c1ccc(/C=N/N=C(N)N)cc1	i	i	10µM	i	i
CN(C)CC/C=C1\c2cc(Cl)ccc2Sc2cc(F)c(F)cc21	i	i	?	i	i
CC1=C(c2ccc(C)cc2)S(=O)(=O)NC1=NCCCN1CCN(c2ccc(F)cc2)CC1	i	nt	11.2µM	i	i
CC(=O)Nc1ccc(Sc2ncccc2C(=O)Nc2ccc(OC(F)(F)F)cc2)cn1	i	i	i	i	51.9
Cc1ccc(S(=O)(=O)N(CC(=O)N2CCc3ccccc3C2)c2ccc(C)c(C)c2)cc1	i	nt	11µM	i	i
OCC1O[C@@H](O[C@@H]2C(CO)OC(O)C(O)C2O)C(O)C(O)C1O (some centres not stated)	nt	i	nt	nt	nt
COc1ccc(/C=N/Nc2cc(C)nc(-n3nc(C)cc3C)n2)c(OC)c1	i	i	1.3µM	?	i
CCOc1ccc(CN2CCN(Cc3cc4c(cc3Cl)OCO4)CC2CCO)cc1 (configuration not stated)	i	i	7.9µM	i	i
COc1ccc(C2=Nc3ccc(OC(F)(F)F)cc3NC(c3cccnc3)=N2)cc1	i	nt	i	i	i
O=C(CSc1nc2ccccc2nc1SCC(=O)N1CCCCC1)N1CCCCC1	i	i	10µM	?	i
O=C(NNc1cc(Cl)cc(Cl)c1)C1CCC1	i	i	5.62µM	i	i
Cc1ccccc1CN1CCN(C(=O)c2cccc3ccccc23)CC1	i	i	10µM	i	i
SMILES	TRPML1 blocker	GLP-1R agonist	GLP-1R inv ag	HEK293 tox	TRPML1 ag
O=C(CCCN1CCN(c2ccccc2)CC1)c1ccc(F)cc1	i	i	i	i	i
N/C(=N\OCc1ccc([N+](=O)[O-])cc1)c1ccccn1	i	i	1.3µM	i	i
CC(C(=O)O)c1ccc(N2Cc3ccccc3C2=O)cc1 (configuration not stated)	i	i	6.3µM	i	i
Cc1cc(C)cc(NS(=O)(=O)c2ccc(-c3cc(C)no3)cc2)c1	i	nt	3.5µM	i	i
CCc1ccc(CN(C)C(=O)c2cc(COc3c(F)cccc3F)on2)cc1	i	i	?	i	i
COc1ccccc1-c1sc2cc3c(cc2c1-c1ccc2c(c1)OCO2)OCO3	i	i	?	i	i
CCc1ccc(-c2cc(C)no2)cc1S(=O)(=O)N1CCN(c2cccc(C)c2C)CC1	i	i	7.94µM	i	i
CC(=O)Nc1cccc(C(=O)N2CCN(S(=O)(=O)c3ccc(C4CCCCC4)cc3)CC2)c1	i	i	5µM	i	i
CC1CCCCC12NC(=S)N(c1ccccc1)N2 (configuration not stated)	i	i	i	i	i
Cn1c(-c2ccccc2)cnc1SCC(=O)N1CCCCC1	i	i	3.98µM	i	i
O=C(/C=C/c1ccc(Cl)cc1)N1CCOCC1	i	i	i	i	i
COc1ccc(Cl)cc1N1C(=O)/C(=C\c2sccc2C)N=C1SCC(=O)NC1CC1	i	i	8.9µM	i	i
Cc1nc2c(O)c3c(c(O)c2nc1C)C1C=CC3CC1	i	i	?	5.6µM	i
O=C1CC(/C=C/c2ccncc2)=Nc2ccccc2N1	i	i	2.51µM	i	i
COC(=O)c1ccc(NC(=O)CC2C(=O)N(c3ccc(Cl)cc3)C(=O)N2Cc2ccco2)cc1 (configuration not stated)	i	nt	?	i	i
COc1ccccc1/C=C/C(=O)c1cc(Br)ccc1OC(=O)c1ccco1	i	i	5µM	?	i
Cc1oc2c(c1C(=O)c1ccc(Cl)cc1)C(=O)C(=O)c1ccccc1-2	i	i	i	i	i
CC1CCN(c2ccccc2NC(=S)NC(=O)c2cccs2)CC1	i	i	?	?	i
CCCCc1nn2c(C)c(-c3ccc(OCC)cc3)nc2s1	i	nt	10µM	i	i
CNc1nc(NCc2ccco2)c2ccccc2n1	nt	nt	nt	nt	70
Cc1cccc(C(=O)NNC2=C(C(=O)C(F)(F)F)CCC2)c1O	i	i	2.8µM	?	i
C=C(C)CNC(=S)N/N=C/c1ccc(N2CCOCC2)cc1	i	i	10µM	?	i
Cc1ccc(NC(=O)C(c2ccc(Cl)cc2Cl)N2CCCC2)cc1 (configuration not stated)	i	i	10µM	i	i
